This is an account of results in PubChem BioAssay.

Activity calls are given as the source filed them.

Test [1] in a line: binders of probe aFSTL3 on microarray, primary screen, stem cell growth factor project, biochemical, small-molecule microarray, fluorescence 635/667 (AID 1064).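 Note: measures binding of the biotinylated anti-FSTL3 antibody to printed compounds.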 The note with it: higher = more signal.
Test [2] can be described thus: binders from COS7 lysate, DM2A8 probe, primary screen, torsin A project, cell lysate, small-molecule microarray, fluorescence 635/667 (AID 1065). The note with it: higher = more signal, COS7 lysate expressing mutant human TOR1A.
The nature of test [3]: binders of probe aFGF2 on microarray, primary screen, stem cell growth factor project, biochemical, small-molecule microarray, fluorescence 635/667 (AID 1067).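 Note: measures binding of biotinylated aFGF2 protein to printed compounds on slides; z-score merges feature fluorescence and signal-to-noise across triplicate slides.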 The note with it: higher = more signal.
Test [4] can be described thus: binders of probe aFGF10 on microarray, primary screen, stem cell growth factor project, biochemical, small-molecule microarray, fluorescence 635/667 (AID 1071).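 Note: score merges 667 nm spot intensity and signal to noise from triplicate slides.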 The note with it: higher = more signal.
In test [5] the target is Neurogenic locus notch homolog protein 2 (Homo sapiens) (UniProt Q04721). Briefly: Notch2 binders on small-molecule microarrays, primary screen, biochemical, small-molecule microarray, 635 nm fluorescence, stem cell growth factors (AID 1073). Conditions: Notch2 binding, higher = more signal.
Sequence of Neurogenic locus notch homolog protein 2 (Homo sapiens) (Q04721 whole entry, looked up, canonical isoform): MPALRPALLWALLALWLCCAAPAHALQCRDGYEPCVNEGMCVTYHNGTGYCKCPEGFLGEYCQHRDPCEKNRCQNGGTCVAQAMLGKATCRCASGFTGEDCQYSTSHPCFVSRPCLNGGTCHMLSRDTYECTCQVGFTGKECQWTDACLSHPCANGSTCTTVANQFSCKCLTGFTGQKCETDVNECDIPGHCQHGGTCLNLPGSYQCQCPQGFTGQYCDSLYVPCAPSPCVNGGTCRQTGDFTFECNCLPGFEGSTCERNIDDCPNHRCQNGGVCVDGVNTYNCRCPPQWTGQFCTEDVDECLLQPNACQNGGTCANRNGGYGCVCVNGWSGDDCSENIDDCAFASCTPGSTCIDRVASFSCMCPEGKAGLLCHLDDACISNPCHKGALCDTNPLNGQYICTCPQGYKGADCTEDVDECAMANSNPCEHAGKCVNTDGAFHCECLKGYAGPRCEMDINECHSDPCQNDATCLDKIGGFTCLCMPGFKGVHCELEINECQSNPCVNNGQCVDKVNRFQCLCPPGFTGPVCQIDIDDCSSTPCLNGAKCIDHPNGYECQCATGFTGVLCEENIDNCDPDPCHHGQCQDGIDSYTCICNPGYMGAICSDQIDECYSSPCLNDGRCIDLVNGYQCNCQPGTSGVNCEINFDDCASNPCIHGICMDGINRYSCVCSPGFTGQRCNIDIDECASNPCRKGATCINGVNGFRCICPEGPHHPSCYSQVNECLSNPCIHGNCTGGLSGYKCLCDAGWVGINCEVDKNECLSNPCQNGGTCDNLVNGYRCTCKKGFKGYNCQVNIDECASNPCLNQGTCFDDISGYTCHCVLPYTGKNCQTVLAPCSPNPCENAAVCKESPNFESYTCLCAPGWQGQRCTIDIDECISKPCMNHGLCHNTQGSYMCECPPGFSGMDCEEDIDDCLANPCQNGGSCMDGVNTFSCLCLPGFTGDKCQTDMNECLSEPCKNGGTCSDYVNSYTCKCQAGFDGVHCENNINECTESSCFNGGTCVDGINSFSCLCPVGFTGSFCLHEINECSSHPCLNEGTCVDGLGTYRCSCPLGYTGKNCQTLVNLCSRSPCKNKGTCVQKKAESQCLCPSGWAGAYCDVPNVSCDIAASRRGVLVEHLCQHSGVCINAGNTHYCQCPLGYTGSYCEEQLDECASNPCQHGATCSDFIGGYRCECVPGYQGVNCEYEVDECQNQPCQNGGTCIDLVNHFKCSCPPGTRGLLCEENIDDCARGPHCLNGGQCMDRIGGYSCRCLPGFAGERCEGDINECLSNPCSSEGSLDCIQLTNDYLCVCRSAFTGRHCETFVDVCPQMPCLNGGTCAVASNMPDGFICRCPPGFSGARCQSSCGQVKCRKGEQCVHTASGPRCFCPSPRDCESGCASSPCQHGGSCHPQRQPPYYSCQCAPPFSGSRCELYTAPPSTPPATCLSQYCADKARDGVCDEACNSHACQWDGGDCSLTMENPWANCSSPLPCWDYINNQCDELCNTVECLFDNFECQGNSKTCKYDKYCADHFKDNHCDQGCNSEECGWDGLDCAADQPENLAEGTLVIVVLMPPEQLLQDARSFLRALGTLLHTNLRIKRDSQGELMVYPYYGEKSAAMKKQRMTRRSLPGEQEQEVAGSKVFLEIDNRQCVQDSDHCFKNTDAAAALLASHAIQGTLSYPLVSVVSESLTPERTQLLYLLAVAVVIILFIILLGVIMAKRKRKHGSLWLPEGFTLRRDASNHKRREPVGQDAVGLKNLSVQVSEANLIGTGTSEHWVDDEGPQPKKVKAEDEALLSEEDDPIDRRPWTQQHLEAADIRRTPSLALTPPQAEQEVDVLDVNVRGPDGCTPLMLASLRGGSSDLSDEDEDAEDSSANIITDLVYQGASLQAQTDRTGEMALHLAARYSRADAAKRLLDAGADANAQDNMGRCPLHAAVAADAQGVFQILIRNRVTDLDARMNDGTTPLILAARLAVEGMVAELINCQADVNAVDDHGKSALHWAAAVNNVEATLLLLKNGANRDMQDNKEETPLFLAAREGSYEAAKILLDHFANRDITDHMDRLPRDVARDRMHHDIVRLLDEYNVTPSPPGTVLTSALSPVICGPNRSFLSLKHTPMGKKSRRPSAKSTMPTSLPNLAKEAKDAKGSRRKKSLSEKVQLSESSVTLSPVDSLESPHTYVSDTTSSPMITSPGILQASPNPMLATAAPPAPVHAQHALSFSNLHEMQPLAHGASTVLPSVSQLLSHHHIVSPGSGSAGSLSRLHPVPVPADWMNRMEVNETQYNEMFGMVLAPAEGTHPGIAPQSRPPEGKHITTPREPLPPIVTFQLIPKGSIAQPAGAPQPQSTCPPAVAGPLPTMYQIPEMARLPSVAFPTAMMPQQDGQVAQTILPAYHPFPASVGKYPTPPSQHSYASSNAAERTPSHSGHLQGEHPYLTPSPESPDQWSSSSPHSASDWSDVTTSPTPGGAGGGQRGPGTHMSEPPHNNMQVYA
The target of test [6] is Pro-neuregulin-1, membrane-bound isoform (Homo sapiens) (UniProt Q02297). Briefly: NRG1 binders on small-molecule microarrays, primary screen, psychiatric disease protein project, biochemical, small-molecule microarray, fluorescence 635/667 (AID 1075).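 Note: score combines 667 nm spot fluorescence with signal to noise.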 Conditions: NRG1 binding, 635 nm fluorescence, higher = more signal.
The subject of test [7] is Neuregulin-1 EGF-like domain. Description: binders of neuregulin-1 EGF-like domain, primary screen, biochemical, small-molecule microarray, 635 nm fluorescence (AID 1081).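 Note: binding of the protein to compounds printed on small-molecule microarray slides.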 The note with it: small-molecule microarray binding, higher = more signal.
Test [8] in a line: FRG1 promoter luciferase signal modulators, primary screen, FRG1 inhibition for FSHD, cell-based, C2C12 myotubes, firefly/Renilla luciferase, luminescence (AID 1084). The note with it: higher = more signal, called active from +8 up or from −8 down.
Test [9] in a line: binders of probe aFST on microarray, primary screen, stem cell growth factor project, biochemical, small-molecule microarray, fluorescence 635/667 (AID 1086).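 Note: score merges 667 nm fluorescence with signal-to-noise of each printed compound spot.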 Conditions: higher = more signal.
Test [10] is described as follows: binders of probe aHhip on microarray, primary screen, stem cell growth factor project, biochemical, small-molecule microarray, fluorescence 635/667 (AID 1087).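 Note: score merges spot fluorescence at 667nm with spot signal to noise ratio.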 Conditions: higher = more signal.
Test [11] deals with PRMT1 (protein arginine N-methyltransferase 1). Briefly: PRMT1 binders on small-molecule microarrays, primary screen, biochemical, small-molecule microarray, 635 nm fluorescence (AID 1088).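 Note: binding of Prmt1 protein to compounds spotted on small-molecule microarray slides.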 The note with it: small-molecule microarray binding, higher = more signal.
Test [12] can be described thus: yeast growth modulation, basal conditions, primary screen, YJM789 clinical isolate, OD600, 24 h (AID 1089).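 Note: growth of clinical yeast isolate S. cerevisiae YJM 789 seeded 1000 cells per well; test concentration not given here.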 Conditions: S. cerevisiae YJM789 growth, higher = more signal, called active from +8 up or from −8 down.
A short description of test [13]: fission yeast growth modulation, primary screen, strain 972, OD600, 24 h, no modulator (AID 1090).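 Note: basal condition with compound alone and no growth modifier present; test concentration not given here.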 Conditions: S. pombe 972 growth, higher = more signal, called active from +8 up or from −8 down.
Test [14] can be described thus: S. cerevisiae growth modulation with rapamycin, primary screen, strain BY4716, OD600, 96 h (AID 1091). Note: test concentration not given here. The note with it: higher = more signal, called active from +8 up or from −8 down.
The target in test [15] is Torsin-1A-interacting protein 2 (Homo sapiens) (UniProt Q8NFQ8). Description: LULL1 binders on small-molecule microarray, primary screen, cell lysate, human LULL1 lysate, 635/667 nm fluorescence (AID 1092).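 Note: probe is lysate of COS7 cells overexpressing human LULL1; score merges per-feature 667 nm fluorescence with signal-to-noise.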 The note with it: hLULL1 lysate binding, 635 nm fluorescence, higher = more signal.
Test [16] is described as follows: E. coli growth modulation, two-sided OD650, primary screen, E. coli filamentation project, strain DRC41, 24 h (AID 1093).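 Note: MC1000 strain lacking acrAB efflux and sulA so SOS filamentation is blocked; test concentration not given here.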 Conditions: OD650, 24 h, higher = more signal, called active from +8 up or from −8 down.
Test [17] can be described thus: small-molecule microarray binders of probe aLefty2, primary screen, biochemical, biotinylated probe, 635/667 nm fluorescence (AID 1094).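 Note: score merges spot fluorescence near 667 nm with spot signal-to-noise ratio.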 The note with it: higher = more signal.
For test [18], the system named is Noggin (protein binding on small-molecule microarray). Description: Noggin binders on small-molecule microarray, primary screen, biochemical, 635/667 nm fluorescence (AID 1095).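 Note: score merges 667 nm feature fluorescence with signal to noise over triplicate slides.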 The note with it: 635 nm fluorescence, higher = more signal.
The target in test [19] is Neurogenic locus notch homolog protein 3 (Homo sapiens) (UniProt Q9UM47). Briefly: NOTCH3 binders on small-molecule microarray, primary screen, biochemical, 635/667 nm fluorescence (AID 1096). The note with it: NOTCH3 binding, 635 nm fluorescence, higher = more signal.
Sequence of Neurogenic locus notch homolog protein 3 (Homo sapiens) (Q9UM47 whole entry, looked up): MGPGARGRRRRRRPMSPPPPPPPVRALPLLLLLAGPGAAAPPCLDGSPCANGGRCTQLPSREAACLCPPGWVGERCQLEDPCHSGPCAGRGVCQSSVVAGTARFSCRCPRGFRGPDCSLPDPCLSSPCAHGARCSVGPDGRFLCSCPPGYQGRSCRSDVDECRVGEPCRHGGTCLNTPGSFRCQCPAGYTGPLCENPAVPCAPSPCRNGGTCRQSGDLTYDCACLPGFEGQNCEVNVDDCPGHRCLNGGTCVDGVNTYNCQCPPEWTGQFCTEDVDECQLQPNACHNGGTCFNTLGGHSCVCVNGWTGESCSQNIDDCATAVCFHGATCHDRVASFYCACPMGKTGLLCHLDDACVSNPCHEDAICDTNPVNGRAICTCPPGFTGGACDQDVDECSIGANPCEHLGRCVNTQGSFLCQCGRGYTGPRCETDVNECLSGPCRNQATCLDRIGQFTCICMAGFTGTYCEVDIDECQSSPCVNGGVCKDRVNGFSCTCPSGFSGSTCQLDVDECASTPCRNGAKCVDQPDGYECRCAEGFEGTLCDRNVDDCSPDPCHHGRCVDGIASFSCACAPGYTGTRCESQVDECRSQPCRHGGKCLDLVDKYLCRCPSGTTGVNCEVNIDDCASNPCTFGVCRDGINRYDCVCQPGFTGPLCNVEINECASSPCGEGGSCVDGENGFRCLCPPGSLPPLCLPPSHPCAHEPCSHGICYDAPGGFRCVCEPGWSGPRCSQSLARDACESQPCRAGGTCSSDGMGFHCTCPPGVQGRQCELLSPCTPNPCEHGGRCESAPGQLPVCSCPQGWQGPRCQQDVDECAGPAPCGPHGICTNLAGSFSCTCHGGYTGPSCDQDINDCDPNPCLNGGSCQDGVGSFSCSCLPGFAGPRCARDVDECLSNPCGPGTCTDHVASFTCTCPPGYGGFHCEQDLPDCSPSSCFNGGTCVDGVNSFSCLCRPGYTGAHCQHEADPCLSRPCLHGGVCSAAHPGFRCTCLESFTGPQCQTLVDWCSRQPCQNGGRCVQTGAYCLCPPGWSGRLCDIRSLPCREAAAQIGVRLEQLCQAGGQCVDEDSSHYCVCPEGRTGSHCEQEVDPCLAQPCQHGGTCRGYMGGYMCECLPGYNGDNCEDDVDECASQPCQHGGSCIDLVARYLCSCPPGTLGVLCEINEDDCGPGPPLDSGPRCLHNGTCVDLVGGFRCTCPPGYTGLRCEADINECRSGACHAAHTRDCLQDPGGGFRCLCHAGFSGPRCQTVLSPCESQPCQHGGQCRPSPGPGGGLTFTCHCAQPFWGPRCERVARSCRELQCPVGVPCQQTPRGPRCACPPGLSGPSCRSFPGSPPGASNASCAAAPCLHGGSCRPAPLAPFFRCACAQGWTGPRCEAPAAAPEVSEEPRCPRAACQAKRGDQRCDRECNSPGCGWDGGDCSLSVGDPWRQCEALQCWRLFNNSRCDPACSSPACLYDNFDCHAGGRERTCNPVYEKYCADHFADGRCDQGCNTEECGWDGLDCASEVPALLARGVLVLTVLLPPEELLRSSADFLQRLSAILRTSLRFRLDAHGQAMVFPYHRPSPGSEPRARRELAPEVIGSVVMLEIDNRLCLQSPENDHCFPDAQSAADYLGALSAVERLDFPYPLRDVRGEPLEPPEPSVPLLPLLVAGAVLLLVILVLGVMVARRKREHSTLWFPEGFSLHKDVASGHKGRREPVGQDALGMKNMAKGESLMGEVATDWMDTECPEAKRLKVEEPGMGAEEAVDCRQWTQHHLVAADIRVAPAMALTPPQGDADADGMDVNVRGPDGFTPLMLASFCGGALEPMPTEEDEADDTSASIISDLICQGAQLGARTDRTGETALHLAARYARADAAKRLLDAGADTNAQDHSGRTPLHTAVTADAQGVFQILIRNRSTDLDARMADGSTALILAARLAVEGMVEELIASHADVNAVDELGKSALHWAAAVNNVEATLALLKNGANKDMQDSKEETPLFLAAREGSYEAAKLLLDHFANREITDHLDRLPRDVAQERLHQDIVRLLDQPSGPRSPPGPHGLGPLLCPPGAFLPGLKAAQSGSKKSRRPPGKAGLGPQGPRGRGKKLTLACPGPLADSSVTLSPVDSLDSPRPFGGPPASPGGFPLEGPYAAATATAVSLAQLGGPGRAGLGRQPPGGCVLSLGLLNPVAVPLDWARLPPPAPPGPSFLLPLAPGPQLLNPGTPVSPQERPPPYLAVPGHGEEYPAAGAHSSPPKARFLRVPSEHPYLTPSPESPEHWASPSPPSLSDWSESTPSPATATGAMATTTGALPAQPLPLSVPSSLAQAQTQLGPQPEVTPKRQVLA
The nature of test [20]: small-molecule microarray binders of probe aEGFR, primary screen, biochemical, biotinylated probe, 635/667 nm fluorescence (AID 1097).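 Note: probe is a biotinylated anti-EGFR antibody binding compounds printed on slides; score combines fluorescence near 667 nm and signal to noise of each spot.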 Conditions: higher = more signal.

`CN1C(=O)C2C=CC(C(O)C3CC=CCC3)N(N(c3ccccc3)c3ccccc3)C2C1=O` (stereo not given): the composite z-score in test [1] is 0.677; in test [2], -0.0811; in [3], 0.0247; in test [4], -0.0455; in test [5], 0.172; in test [6], -0.282. Further, the composite z-score in [7] is 0.33; in test [9], 0.408; in test [10], -0.137; in [11] it was -1.73; in test [15], -0.0863; in test [17], 0.639. In addition, the composite z-score in test [18] was -0.264; in test [19], 0.0898; in test [20] it was -0.0823. In addition, the z-score in test [8] was -0.654 (inactive); in test [12], 0.607 (inactive); in [13], 1.7 (inactive); in [14], 1.01 (inactive); in [16], -0.843 (inactive).

With `CN1C(=O)C2C=CC(C(O)c3ccccc3)N(N(c3ccccc3)c3ccccc3)C2C1=O` (stereo not given), the composite z-score is -0.034 in test [1]; 0.287 in [2]; 0.0561 in test [3]; 0.332 in [4]; 0.924 in test [5]; 0.647 in test [6]. The composite z-score was 0.553 in test [7]; 0.474 in test [9]; 0.245 in [10]; -0.124 in test [11]; 0.317 in [15]; 0.603 in [17]. The composite z-score in [18] was 0.141; in [19], 0.422; in test [20] it was -0.0668. For the same molecule, the z-score in test [8] was 0.815 (inactive); in test [12] it was 0.0175 (inactive); in [13], 0.808 (inactive); in test [14], 0.495 (inactive); in test [16] it was -0.642 (inactive).

`O=C(N1CCCCC1)[C@]1(Cc2ccccc2)N=C(c2ccc(OCCCO)cc2)O[C@@H]1c1ccccc1`: the composite z-score in test [1] was 0.542; in test [2], 0.0149; in [3] it was -0.0183; in test [4], 0.541; in [5], 1.51; in test [6], 1.03. For the same molecule, the composite z-score in test [7] amounted to 0.884; in test [9] it was 0.979; in [10], 0.289; in [11], 1.28; in test [15], 2.84; in [17], 0.18. Besides, the composite z-score was -0.281 in test [18], 0.586 in [19] and 0.303 in test [20]. The z-score in [8] was -0.636 (inactive); in test [12] it was -0.425 (inactive); in [13], -1.52 (inactive); in test [14], 3.64 (inactive); in test [16] it was -0.331 (inactive).

`O=C1O[C@@H](c2ccccc2)[C@@H](c2ccccc2)N2[C@@H](c3ccccc3OCCO)[C@]3(C(=O)Nc4ccc(C#CC5=CCCCC5)cc43)[C@@H](C(=O)N3CCCCCCC3)[C@H]12`: the composite z-score in test [1] worked out at 3.71; in test [2] it was 2.23; in [3], 0.978; in test [4], 1.14; in test [5], 1.65; in test [6], 2.07. The composite z-score in test [7] worked out at 1.07; in test [9], 3.59; in [10], 3.84; in [11], 1.53; in test [15], 4.38; in test [17] it was 1.74. Also, the figures for the composite z-score in [18], in test [19] and in test [20] were 1.88, 1.02 and 1.34, respectively. The z-score in test [8] is -0.27 (inactive); in test [12] it was 1.1 (inactive); in [13] it was -0.354 (inactive); in test [14], 2.02 (inactive); in test [16], -0.641 (inactive).

On to `O=C(c1ccccc1)N1Cc2ccccc2C[C@@]2(COC(c3ccc(OCCCO)cc3)=N2)C1=O`, for which the composite z-score in [1] was -0.0932; in test [2], 0.711; in test [3], 0.0292; in test [4] it was 0.591; in test [5], 1.03; in test [6], 0.0612. The composite z-score in test [7] was 1.25; in test [9] it was 0.146; in test [10] it was -0.0296; in [11] it was 1.55; in [15] it was 3.39; in test [17] it was 0.0478. Besides, the composite z-score was 0.779 in test [18], 1.04 in test [19] and -0.0439 in test [20]. Also, the z-score is -0.187 (inactive) in test [8]; -1.1 (inactive) in test [12]; -11.1 (active) in test [13]; 3.57 (inactive) in [14]; 0.0571 (inactive) in test [16].
